Screening results from PubChem.
Many of the other results were omitted from the sample, so hits are more common in it than they were.
Cruzain Triton: qHTS Assay for Promiscuous and Specific Inhibitors of Cruzain (with detergent); Cruzipain (Trypanosoma cruzi), P25779; purified cruzain, Z-FR-AMC fluorescence, 0.01% Triton; Potency, µM, actives largely listed as inhibitors; 200,000 tested, 0.43% active; AID 1478, 2009; also: nearly all actives have a fitted effect of over 40% in size
Target sequence (P25779 123-467 limits assumed): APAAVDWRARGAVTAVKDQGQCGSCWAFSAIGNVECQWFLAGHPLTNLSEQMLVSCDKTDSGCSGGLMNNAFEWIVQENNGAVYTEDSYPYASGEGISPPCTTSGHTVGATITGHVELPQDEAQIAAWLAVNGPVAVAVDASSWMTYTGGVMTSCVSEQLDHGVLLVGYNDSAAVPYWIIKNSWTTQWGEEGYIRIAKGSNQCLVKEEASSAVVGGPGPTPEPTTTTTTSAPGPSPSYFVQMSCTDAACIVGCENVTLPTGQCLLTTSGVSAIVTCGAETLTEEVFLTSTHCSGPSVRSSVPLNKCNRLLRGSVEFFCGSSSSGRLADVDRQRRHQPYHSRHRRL
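Detergent-containing run (0.01% Triton X-100) in acetate buffer pH 5.5 with 5 mM DTT: enzyme at 1.5 nM final, 15 min compound preincubation at room temperature, then 2 uM Z-FR-AMC substrate. Activity taken as 60 s fluorescence increase at 360/450 nm.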
Cruzain inh noDet: qHTS Assay for Promiscuous and Specific Inhibitors of Cruzain (without detergent) | Cruzipain (Trypanosoma cruzi), P25779 | purified cruzain, Z-FR-AMC fluorescence, no detergent | Potency, µM, usual class: inhibitors | 200,000 tested, 2.3% active | AID 1476, 2009; also: nearly all actives have a fitted effect of over 40% in size
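Purified cruzain at 1.5 nM, pre-incubated 15 min with compound at room temperature in 100 mM sodium acetate pH 5.5, 5 mM DTT, 0.00005% Triton X-100. Reaction started with 2 uM Z-FR-AMC; AMC fluorescence increase over 60 s gives rate.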
NS1 function inh: qHTS Assay for Inhibitors of Influenza NS1 Protein Function; Potency, µM (series often up to 46.1 µM); AID 2326, 2010; 270,000 tested, 0.4% active; calls by dose curve; also: actives are rising curves; nearly all actives have a fitted effect of over 50% in size
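Recovery from NS1-induced slow growth read by OD600 in budding yeast switched to galactose assay medium (pH 6.0, -URA) at 1:100 dilution. Compound 23 nl per well; the matching strain lacking NS1 serves as control.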
Numbers stand for hits; 0 = inactive; ? = inconclusive; - = no result given; ! = not confirmed by another sample. Unless noted, calls follow the shape of the dose curve; as a rule, active = well fitted curve in the direction sought with a large enough effect; inconclusive = small, poorly fitted or top-dose-only effect, or another doubt; inactive = no such curve, though single readings can be large; an effect the other way counts as inactive or inconclusive.

SMILES | Cruzain Triton | Cruzain inh noDet | NS1 function inh
Cc1cc(Cl)ccc1OCC(=O)NCCOC(=O)Nc1sc(=S)n(C)c1C | 0 | 0 | 0
CCCCCCCCCCCCCCC[C@@H](O)[C@H](CO)NC(=O)CCCCCCC | 0 | 0 | -
COc1ccc(CNC(=O)c2cnn(-c3ccc(C)cc3)c2-n2cccc2)cc1OC | 0 | ? | -
COc1ccc(OC)c(CNC(=O)C2CCCCN2S(=O)(=O)c2ccc(F)cc2)c1 (configuration not stated) | 0 | 0 | -
CCOc1cccc(C(=O)NC(=S)Nc2ccc(N3CCCC3)cc2)c1 | ? | 32µM | 0
Cc1ccc2c(c1)N[C@H](c1ccc(C(=O)O)cc1)c1cccn1-2 | 0 | 0 | 0
CCOC(=O)c1ccc(N2N=C(C)/C(=C/C=C/c3ccco3)C2=O)cc1 | 0 | ? | 0
O=C(/C=C/Nc1ccc(F)c(F)c1)c1ccc(Br)cc1 | 0 | 25µM | 0
O=C(CSc1nc(-c2ccccc2)c(-c2ccccc2)o1)Nc1nnc(-c2ccccc2)s1 | 0 | 10µM | 0
Cc1cc(=O)oc2cc(OCc3ccc(C(=O)N4CCN(c5ccccc5)CC4)cc3)ccc12 | 0 | 0 | ?
COc1ccc(Cl)cc1NC(=O)Nc1ccc(Br)cn1 | 0 | 13µM | 0
COc1ccc2c(c1)C(=O)[C@H](OC(=O)N[C@H](C)C1CCCCC1)[C@@H](c1ccc(OC)c(Br)c1)O2 | 0 | 0 | -
COc1ccc(NC(=O)Cn2c(=O)n(CCCC(=O)NCc3ccccc3Cl)c(=O)c3ccccc32)c(OC)c1 | 0 | 0 | -
Cc1ccc(NC(=O)Nc2nc(-c3ccc(C)s3)cs2)cc1 | 0 | 25µM | 0
COc1cc(NC(=O)Nc2cccc(-c3noc(C)n3)c2)cc(OC)c1OC | 0 | 0 | -
CCc1ccc(NC(=O)CCNS(=O)(=O)c2ccc3c(c2)CCCC(=O)N3)cc1 | 0 | 0 | -
COc1ccc(C(=O)Nc2nnc(S(=O)(=O)N3CCN(c4ccc(F)cc4)CC3)s2)cc1 | 0 | 0 | -
COC(=O)c1ccc(C(=O)NC(=S)Nc2nc3c(s2)CC(C)CC3)cc1 (configuration not stated) | 0 | 0 | 0
COC(=O)c1c(-c2ccccc2)csc1NC(=O)CSc1ncnc2sc(C)c(C)c12 | 0 | 6.3µM | 0
COc1ccc(CCNC(=O)c2cnc3ccc(C)cn3c2=O)cc1OC | 0 | 0 | -
O=C(Nc1nc2c(s1)CCCC2)c1cccnc1 | 0 | 0 | 0
CCc1ccc(-n2nc3ccc(NC(=O)c4ccc5c(c4)OCO5)cc3n2)cc1 | 0 | 10µM | 0
Cc1cc(C(=O)CSc2nnc(-c3ccco3)o2)c(C)n1Cc1ccco1 | 0 | 0 | 0
COc1ccccc1C(=O)Nc1nnc(SCC(=O)Nc2ccc3c(c2)oc2ccccc23)s1 | 0 | 13µM | 0
O=S(=O)(/N=C(/Nc1cccc2ccccc12)c1ccccc1)c1ccccc1 | - | - | 0
SMILES | Cruzain Triton | Cruzain inh noDet | NS1 function inh
O=C(Nc1ccc(Br)cc1F)C1CCCN(S(=O)(=O)c2cnc[nH]2)C1 (configuration not stated) | 0 | 0 | ?
CCN(CC)S(=O)(=O)c1ccc2c(c1)nc(CN(C)C(=O)Nc1cccc(Cl)c1)n2C | 0 | ? | -
CCc1ccc(NC(=O)Cn2nnc(C(=O)NCc3ccc(C)cc3)c2N)cc1 | 0 | 20µM | -
CC(C)NC(=O)c1ccc(CSc2nc3ccncc3n2Cc2cccc(F)c2)cc1 | 0 | 0 | -
CCOC(=O)C1=C(CSCC(=O)OC)NC(=O)NC1c1cc(C)ccc1C (configuration not stated) | 0 | 0 | 0
COCCn1c(SCC(=O)Nc2ccc(Cl)c(S(=O)(=O)N(C)C)c2)nc2ccccc21 | 0 | 0 | 0
CCC(C)NC(=O)c1cccc(OCc2c(C)noc2C)c1 (configuration not stated) | - | - | 0
NCCC[C@@H](CC(=O)N[C@@H]1CCNC[C@H]1C(=O)N[C@H](CC(=O)N[C@@H](CCC(=O)O)CC(=O)O)Cc1c[nH]c2ccccc12)NC(=O)C[C@H](Cc1ccccc1)NC(=O)[C@@H]1CCCC[C@H]1N | 0 | 0 | -
COc1ccccc1NC(=O)c1sc2ncn(Cc3cccc4ccccc34)c(=O)c2c1C | 0 | 7.9µM | 0
C=CCOC(=O)N[C@H](/C(C(=O)OC)=C(\C)NCc1ccccc1)c1ccc(Br)cc1 | 0 | 0 | -
Cn1c(=O)c2c(nc(NCCNc3nc4c(c(=O)n(C)c(=O)n4C)n3C)n2C)n(C)c1=O | 0 | 0 | 0
COc1ccc(CN(Cc2ccco2)c2cnc(S(C)(=O)=O)nc2C(=O)Nc2ccc(C)cc2C)cc1 | 0 | ? | -
Clc1ccc(C2=Nn3c(nnc3-c3cccs3)SC2)cc1 | 0 | 7.9µM | 0
Cc1ccc2c(c1)C(CCN)C(=O)N2Cc1ccccc1 (configuration not stated) | 0 | 0 | ?
Cc1ccccc1CCNC(=O)c1ccc2c(c1)c(C)c(C)n2C | 0 | ? | -
Cc1ccc([N+](=O)[O-])c(N)c1 | 0 | 0 | -
Cc1ccc2c(c1)sc1nc(=O)n(-c3ccc(Cl)c(Cl)c3)c(=O)n12 | 0 | 20µM! | 0
COc1ccc(NC(=O)C(=O)N/N=C/c2cc(C)n(-c3cccc(Cl)c3Cl)c2C)c(OC)c1 | 0 | 13µM | 0
CCCc1nnc(NC(=O)C(CC)Sc2nnc3c4ccccc4n(C)c3n2)s1 (configuration not stated) | 0 | 0 | -
COc1ccc2nc3c(cc2c1)Cc1ccccc1-3 | 0 | 0 | -
Cc1cccc(C(=O)Nc2nnc(SCC(=O)Nc3ccc4c(c3)oc3ccccc34)s2)c1 | 0 | 20µM | 0
O=C(CSc1nncn1-c1ccccc1)Nc1ccc(F)cc1F | - | - | 0
C=CCSc1nnc(NC(=O)CSc2nc3ccccc3o2)s1 | 0 | 16µM | 0
COc1ccc(C2CC(c3cccc(Cl)c3)n3nc(N)nc3N2)cc1 (configuration not stated) | 0 | 0 | 0
COc1ccc(OC)c(NC(=O)C(=O)N/N=C/c2ccccc2[N+](=O)[O-])c1 | 0 | 0 | 0
SMILES | Cruzain Triton | Cruzain inh noDet | NS1 function inh
O=C(CS(=O)(=O)c1nc(-c2ccc(Cl)cc2)cn1-c1ccccc1)Nc1ccc(F)cc1F | 0 | 25.1µM | -
Cc1ccc(OCC(=O)NNC(=O)CSc2ncnc3sc(C)c(C)c23)cc1 | - | - | 0
CCOc1ccc(NC(=O)C2(c3cccs3)CCOCC2)cc1 | 0 | 0 | -
Cc1cccc(-c2nnn3c2nc(NCCc2ccc(S(N)(=O)=O)cc2)c2ccccc23)c1 | 0 | ? | 0
CCOc1ccc(-c2cn(-c3ccc(OC)cc3)c(SCC(=O)Nc3ccccc3Cl)n2)cc1 | 0 | ? | -
Cc1cc(C)c(NC(=O)Cn2nc(-c3ccncc3)ccc2=O)c(C)c1 | 0 | 0 | -
COc1ccc(CN(Cc2ccco2)c2cnc(S(C)(=O)=O)nc2C(=O)Nc2ccc(C)c(C)c2)cc1 | 0 | 20µM | -
Cc1ccc(C(=O)O)cc1NC(=S)NC(=O)Cc1ccccc1 | 0 | 0 | 0
CC(=O)NC(=S)Nc1ccc(-c2nc3ccc(C)cc3s2)cc1 | 0 | 6.3µM | 0
Cc1cc(C)n(CCc2nc3c4ccccc4nc(N4CCN(c5ccc(F)cc5)CC4)n3n2)n1 | 0 | 0 | -
N#Cc1c(C(F)(F)F)cc(-c2cccs2)nc1SCc1cccnc1 | 32µM | ? | 0
